# A number with no mark means an inactive call.
# Test system: gramicidin D channels in DC22:1PC lipid vesicles (bilayer-modifying potency)
# Assay: initial Tl+ fluorescence quench rate relative to no-drug control (NormRate, gramicidin monomer-dimer shift) (ratio (fold of control)); higher = stronger bilayer-modifying effect (equilibrium shifted toward conducting dimers), active = 1.5 or more
# Details: 10 µM; lipid concentration 50 µM; temperature: 25 °C
# Protocol: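 Stopped-flow fluorescence quench assay: ANTS-loaded DC22:1PC large unilamellar vesicles doped with gramicidin D (1:2000), 50 µM lipid, equilibrated 10 min with 10 µM drug (0.1% DMSO), mixed with Tl+ quench buffer at 25°C. Initial quench rate (Tl+ influx) was fitted with a modified stretched exponential and normalised to the no-drug control rate (NormRate); duplicates from two independent LUV preparations (triplicates for 7 drugs).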
row,Compound,initial Tl+ fluorescence quench rate
1,CCOc1ccc(-c2nc(CNCCc3ccc(F)cc3)cs2)cc1,1.44
2,O=C(Nc1cccc(Cl)c1)c1cnc(N2CCN(c3ccncc3)CC2)c(Cl)c1,3.74 (active)
3,CCCCc1ccc(C(=O)Nc2nccc3ccccc23)nc1,1.33
4,COc1ccccc1CNC(=O)c1cc(C2CC2)nc2c1cnn2C(C)C,1.62 (active)
5,O=C(NCc1ccoc1)N1CCN(Cc2ccc3c(c2)OCO3)CC1,1.11
6,Cc1nc(-c2ccccn2)nc(N2CC[C@@H](Cc3ccccc3)C2)c1Cl,3.57 (active)
7,Nc1ncnc2c1ncn2[C@@H]1O[C@H](COS(=O)(=O)NC(=O)c2ccccc2O)[C@@H](O)[C@H]1O,1.02
8,C[C@H]1C[C@@H]1C(=O)NC1CCN(CC2(c3ccccc3)CCCCC2)CC1,1.06
9,CC(C)=CCC/C(C)=C\CNCCN[C@H]1[C@@H]2C[C@H]3C[C@@H](C2)C[C@@H]1C3,1.66 (active)
10,C[C@@H]1[C@H](O)[C@@H](C)/C=C/C=C/C=C/C=C/C=C/C=C/C=C/[C@H](O[C@@H]2O[C@H](C)[C@@H](O)[C@H](N)[C@@H]2O)C[C@@H]2O[C@](O)(C[C@@H](O)C[C@@H](O)[C@H](O)CC[C@@H](O)C[C@@H](O)CC(=O)O[C@H]1C)C[C@H](O)[C@H]2C(=O)O,1.03
11,CCOc1ccc(OCC(=O)Nc2cc(C)cc(C)c2)cc1,1.45
12,Cc1ccc2cc([C@@H]3NC(=O)c4ccccc4N3)c(Cl)nc2c1,1.08
